PubChem BioAssay AID1347415 (National Center for Advancing Translational Sciences (NCATS), 2020)
Records with an inconclusive call do not appear. Calls of active or inactive are those of the source. Calls follow the shape of the dose curve; as a rule, active = well fitted inhibition curve with a large enough effect; inconclusive = small, poorly fitted or top-dose-only effect; inactive = no such curve, though single readings can be large or run the other way.

Experiment: qHTS to identify inhibitors of the type 1 interferon - major histocompatibility complex class I in skeletal muscle: tertiary screen by RT-qPCR
Settings: C25cl48 human myoblasts, IFN-beta, HLA-B RT-qPCR, 24 h; series mostly up to 49.8 µM; activity change, negative = inhibition: at the top concentration
Excerpt: Assay Submitter (PI): Travis B. Kinder Ph.D. & James Inglese Ph.D. Assay Development and Screening Technology Laboratory (ADST) National Center for Advancing Translational Sciences (NCATS), Rockville, MD National Institute of Health (NIH), Bethesda, Maryland Idiopathic inflammatory myopathies, collectively referred to as myositis, are a group of rare autoimmune diseases characterized by skeletal muscle inflammation, weakness, and usually accompanied by systemic pathologies of the skin, lungs, or vasculature. Current immunosuppressive therapies and glucocorticoids are often not curative and are accompanied by harsh side effects, especially in children with juvenile myositis. We initiated a drug repurposing and development program to identify more targeted, less toxic therapeutics to treat myositis. Although its cause is not known, muscle from a subset of patients have an abundance of the inflammatory type 1 interferon (IFN) and a down-stream product major histocompatibility complex class I (MHC class I), which are both thought to contribute to damage and weakness. We conducted quantitative high throughput screening (qHTS) on 6,576 compounds (4,679 unique) through a series of cell-based assays to identify those that inhibit the IFN-stimulated expression of MHC class I in muscle precursor cells (myoblasts). The compound identification and evaluation strategy utilized a primary screen with reporter-tagged MHC class I in genome-engineered myoblasts, ATP content counter screen for viability, HLA-ABC immunofluorescence secondary screen, and HLA-B RT-qPCR tertiary screen. To determine if active compounds identified by qHTS in HLA-B HiBit reporter cells, and confirmed by HLA-ABC immunofluorescence, can inhibit the transcription of HLA-B mRNA, compounds were assayed by RT-qPCR. Briefly, 62 compounds identified from primary, counter, and secondary screening as inhibitory with minimal cytotoxicity were dispensed into 384-well plates using acoustic dispensing in a 6-point, 1:7 titration with a high final concentration of 10 uM. Normal immortalized human myoblasts C25cl48 were added to the plate with 4.0 ng/ml human IFN-beta for 24 hours, and cells were harvested and assayed by the Cells-to-Ct kit with TaqMan assays (Thermo Fisher).
PROTOCOL TABLE (as described by Inglese et al., 2007) SEQUENCE No. (e.g., 1, 2, 3, etc.); […] (e.g., Cells, Incubation, Reagent, etc.); VALUE; DESCRIPTION 0; Compounds; 150 nl; Follow-up compounds dispensed at 150 nl/well with Labcyte Echo 655 acoustic dispenser into one Corning white/clear bottom, high base TC 384-well plates (3765) 1a; Cells; 30 uL; Using a p200 manual pipette, seed 780 cells/well into 1 plate in 30 ul/well of iHSKM growth medium without dexamethasone into columns wells A1-A6. […]

Compound | Potency | activity change, negative = inhibition
Cc1cc(Nc2cc(NC(=O)c3c(Cl)cccc3Cl)ccn2)nc(N)n1 | 4630 nM (active) | 
O=C(Nc1nc2cccc(-c3ccc(CN4CCS(=O)(=O)CC4)cc3)n2n1)C1CC1 | 18400 nM (active) | 
Cc1nc(Nc2n[nH]c3c2CN(C(=O)N[C@H](CN(C)C)c2ccccc2)C3(C)C)c2sccc2n1 | 1840 nM (active) | 
Cc1ccc([N+](=O)[O-])cc1S(=O)(=O)N(C)/N=C/c1cnc2ccc(Br)cn12 | 232 nM (active) | 
COc1cccc2c1C(=O)c1c(O)c3c(c(O)c1C2=O)C[C@@](O)(/C(CO)=N/NC(=O)CCCCCN1C(=O)C=CC1=O)C[C@@H]3O[C@H]1C[C@H](N)[C@H](O)[C@H](C)O1 | 4630 nM (active) | 
NC(=O)Nc1sc(-c2ccc(F)cc2)cc1C(N)=O | 10400 nM (active) | 
CC(C)C[C@H](NC(=O)[C@H](CCc1ccccc1)NC(=O)CN1CCOCC1)C(=O)N[C@@H](Cc1ccccc1)C(=O)N[C@@H](CC(C)C)C(=O)[C@@]1(C)CO1 | 1840 nM (active) | 
OCCCNc1cc(-c2ccnc(Nc3cccc(Cl)c3)n2)ccn1 | 116 nM (active) | 
Cc1[nH]c2ccccc2c1CCNCc1ccc(/C=C/C(=O)NO)cc1 | 29.2 nM (active) | 
C[C@H]1C[C@@H]2[C@H]([C@@H](O)C[C@@]3(C)[C@H]2CC[C@]3(O)C(=O)CO)[C@@]2(C)C=CC(=O)C=C12 |  | -18% (inactive)
C[C@@]12O[C@@H](C[C@]1(O)CO)n1c3ccccc3c3c4c(c5c6ccccc6n2c5c31)CNC4=O | 2600 nM (active) | 
CC(=O)c1ccc2c(c1)c1cc(C(C)=O)ccc1n2CCNC(C)C | 1840 nM (active) | 
N#CCC1(n2cc(-c3ncnc4[nH]ccc34)cn2)CN(C2CCN(C(=O)c3ccnc(C(F)(F)F)c3F)CC2)C1 | 3680 nM (active) | 
Cc1cc(Nc2nc(N[C@@H](C)c3ncc(F)cn3)ncc2Cl)n[nH]1 | 4130 nM (active) | 
CN1CCN(Cc2ccc(NC(=O)Nc3ccc(Oc4cc(NC(=O)C5CC5)ncn4)cc3)cc2C(F)(F)F)CC1 | 146 nM (active) | 
COc1ccc(-c2nc(N3CCOCC3)c3sc(CN(C)c4ncc(C(=O)NO)cn4)cc3n2)cn1 | 23.2 nM (active) | 
Cc1ncsc1-c1ccc([C@H](C)NC(=O)[C@@H]2C[C@@H](O)CN2C(=O)[C@@H](NC(=O)COCCCOCCNC(=O)C[C@@H]2N=C(c3ccc(Cl)cc3)c3c(sc(C)c3C)-n3c(C)nnc32)C(C)(C)C)cc1 |  | -104% (inactive)
N#CCNC(=O)c1ccc(-c2ccnc(Nc3ccc(N4CCOCC4)cc3)n2)cc1 | 23200 nM (active) | 
Cc1cc(O)c(-c2ccc([C@@H](C)CN(C)C)cc2)c2c1[nH]c(=O)c1sccc12 | 51.9 nM (active) | 

Compound | Potency | activity change, negative = inhibition
CS[C@H]1SC[C@@H]2C(=O)N(C)[C@H](C(C)C)C(=O)OC[C@H](NC(=O)c3cnc4ccccc4n3)C(=O)N[C@H](C)C(=O)N(C)[C@H]1C(=O)N(C)[C@H](C(C)C)C(=O)OC[C@H](NC(=O)c1cnc3ccccc3n1)C(=O)N[C@H](C)C(=O)N2C |  | -135% (inactive)
C=C1C(=O)O[C@@H]2[C@H]3O[C@]3(C)CCC=C(C)CC[C@@H]12 | 16400 nM (active) | 
OC1CCC(Oc2cccc3cnc(Nc4ccc5nc[nH]c5c4)nc23)CC1 (configuration not stated) | 654 nM (active) | 
N#CC[C@H](C1CCCC1)n1cc(-c2ncnc3[nH]ccc23)cn1 | 1640 nM (active) | 
Cc1ccc(-c2ncn(-c3ccc(Nc4nccc(-c5cccc(N6CCOCC6)c5)n4)cc3)n2)cn1 | 1460 nM (active) | 
C=CCNC1=C2C[C@@H](C)C[C@H](OC)[C@H](O)[C@@H](C)/C=C(\C)[C@H](OC(N)=O)[C@@H](OC)/C=C\C=C(/C)C(=O)NC(=CC1=O)C2=O |  | -32.6% (inactive)
CN1CCN(c2cccc(Nc3nc4c(-c5ccc(S(C)(=O)=O)cc5)cccn4n3)c2)CC1 | 8230 nM (active) | 
O=C(/C=C/c1ccc(CN(CCO)CCc2c[nH]c3ccccc23)cc1)NO | 116 nM (active) | 
CC(=O)OCC(=O)[C@@]12OC(C)(C)O[C@@H]1C[C@H]1[C@@H]3C[C@H](F)C4=CC(=O)C=C[C@]4(C)[C@@]3(F)[C@@H](O)C[C@@]12C |  | -29.4% (inactive)
Cc1ccc(NC(=O)NCc2ccc3c(c2)CN(C2CCC(=O)NC2=O)C3=O)cc1Cl (configuration not stated) |  | -1.86% (inactive)
CCN(CC)Cc1ccc2cc(COC(=O)Nc3ccc(C(=O)NO)cc3)ccc2c1 | 4130 nM (active) | 
CC1=C(CO)C(=O)O[C@@H]([C@@H](C)[C@H]2CC[C@H]3[C@@H]4C[C@H]5O[C@]56[C@@H](O)C=CC(=O)[C@]6(C)[C@H]4CC[C@]23C)C1 | 1300 nM (active) | 
CCS(=O)(=O)N1CCN(c2ccc(Nc3ncc(C(N)=O)c(NC4CC4)n3)cc2)CC1 | 5830 nM (active) | 
c1cc(Nc2cc(C3CC3)[nH]n2)nc(Nc2ccc3nc[nH]c3c2)n1 | 654 nM (active) | 
C[C@]12C=CC(=O)C=C1CC[C@@H]1[C@@H]2[C@@H](O)C[C@@]2(C)[C@H]1CC[C@]2(O)C(=O)CO |  | -28.8% (inactive)
NC(=O)c1cnc2[nH]ccc2c1NC1C2CC3C[C@H]1CC(O)(C3)C2 (some centres not stated) | 1640 nM (active) | 
COc1cccc2c1C(=O)c1c(O)c3c(c(O)c1C2=O)C[C@@](O)(C(=O)CO)C[C@@H]3O[C@H]1C[C@H](N)[C@H](O)[C@H](C)O1 | 1040 nM (active) | 
CC(=O)c1cnc2ccc(-c3cc(Cl)c(O)c(Cl)c3)nc2c1NC1CCC(CN(C)C)CC1 (configuration not stated) | 116 nM (active) | 
